# Assay outcomes from PubChem.
# Most compounds without a hit are left out; they make up all but 2.4% or so of the library.
# Pol beta inh = inhibitors of human DNA polymerase beta; P06746; Pol beta primer extension/strand displacement, fluorescence kinetic; Potency, µM (highest dose often 114 µM), for inactives: at the top dose activity change, negative = inhibition, hits mostly inhibitors; 340,000 compounds, 1.3% hits; AID 485314; note: % is set by controls: 0 for no effect and ±100 for the full control effect
#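 Preincubation: enzyme (10 nM) with compound, 15 min, RT. Reaction: substrate added to 50 nM final. Reads: 0 and 10 min. Analysis: normalized, Hill fit.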
# FEN1 inh = inhibitors of human flap endonuclease 1. P39748. Recombinant FEN1 flap cleavage, fluorescence, 15 min. Potency, µM (titrated, usually from 114 µM), inactives show at the highest dose activity change, negative = inhibition, most hits filed as inhibitors. 390,000 compounds, 0.35% hits. AID 588795; note: % is set by controls: 0 for no effect and ±100 for the full control effect; nearly all actives have a fitted effect of over 65% in size
#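 FEN1 at 10 nM preincubated with compounds 15 min at room temperature, then flap DNA substrate added at 50 nM final. Signal read at 0 and 15 min; concentration-response fitted with four-parameter Hill equation.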
# Pol eta inh-1 = blocks human DNA polymerase eta activity; recombinant Pol eta, fluorescent DNA replication assay; Q9Y253; Potency, µM (series often up to 114 µM), for inactives: at the top dose activity change, negative = inhibition, hits mostly inhibitors; AID 588591; 390,000 compounds, 1.2% hits; note: % is set by controls: 0 for no effect and ±100 for the full control effect
#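 Pol eta (10 nM) was preincubated with compounds for 15 min at room temperature, after which fluorescent replication substrate (50 nM final) was added to start the reaction. Fluorescence was read kinetically at 0 and 10 min.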
# Pol kappa inh-1 = DNA polymerase kappa (human) inhibition. Potency, µM (series often up to 107 µM), without a hit: top-dose activity, negative = inhibition, usual class: inhibitors. 400,000 compounds, 0.53% hits. AID 588579. purified Pol kappa, fluorescent DNA synthesis assay, 10 min. Q9UBT6; note: % is set by controls: 0 for no effect and ±100 for the full control effect
#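 Fluorescent qHTS in 1536-well format: enzyme (10 nM) and compound sat 15 min at room temperature before 50 nM substrate (final) was added. Signal taken at 0 and 10 min; no-enzyme buffer wells were negative controls.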
# Pol iota inh = DNA polymerase iota (human) inhibition; Pol iota fluorescent replication assay, 10 min; AID 588590; 390,000 compounds, 1% hits; Potency, µM (highest dose often 115 µM), inactives show at the highest dose activity, negative = inhibition, most hits filed as inhibitors
#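 Pol iota at 10 nM preincubated 15 min with compounds at room temperature; reaction started with fluorescent substrate, 50 nM final. Fluorescence read kinetically at 0 and 10 min; buffer-only wells as negative control.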
# WRN inhibitor = inhibitors of human WRN helicase; Potency, µM (highest dose often 114 µM), for the others: at the highest dose activity change, negative = inhibition, most hits filed as inhibitors; WRN helicase unwinding, fluorescent forked duplex, kinetic; 360,000 compounds, 0.46% hits; note: % is set by controls: 0 for no effect and ±100 for the full control effect; nearly all actives have a fitted effect of over 55% in size
#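 WRN at 20 nM final was preincubated with compound for 15 min at room temperature; reaction started with 100 nM forked duplex oligonucleotide carrying fluorophore and quencher plus 2 mM ATP (final). Unwinding followed kinetically by red fluorescence (ex 525/em 598 nm).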
# HEK293 tox = HEK-293 cytotoxicity, GALK inhibitor secondary; shares compounds with Pol eta inh-1; HEK-293 viability, ATP luminescence (CellTiter-Glo), 24/48 h; Potency, µM (series often up to 46.1 µM), inactives show at the highest dose activity change, negative = cytotoxicity, actives largely listed as inhibitors; 170 compounds, 10% hits; AID 2547; note: % is set by controls: 0 for no effect and ±100 for the full control effect
# Pol kappa inh-2 = confirmation of human DNA polymerase kappa inhibitors | shares compounds with Pol eta inh-1 | purified Pol-kappa, fluorescent strand-displacement substrate | Potency, µM, usual class: inhibitors | 920 compounds, 76% hits | AID 720501
# Pol eta inh-2 = Pol eta (human) inhibition, cherry-pick confirmation. Pol eta primer extension, TAMRA/BHQ fluorescence, 10 min. AID 720502. shares compounds with Pol eta inh-1. 2,600 compounds, 64% hits. Potency, µM, most hits filed as inhibitors
# * = called active by the depositor; ? = inconclusive; . = no result given; [ ] = another dose, or the depositor's remark. Calls come from the whole dose curve; as a rule, active = well fitted curve in the direction sought with a large enough effect; inconclusive = small, poorly fitted or top-dose-only effect, or another doubt; inactive = no such curve, though single readings can be large; an effect the other way counts as inactive or inconclusive. Potency is the fitted concentration of half-maximal effect.
SMILES,Pol beta inh,FEN1 inh,Pol eta inh-1,Pol kappa inh-1,Pol iota inh,WRN inhibitor,others
NC1=NC(=O)/C(=C/c2cn(CCC(=O)O)nc2-c2ccc(Cl)cc2)S1,30%,-17%,14µM*,-16%,-17%,?,Pol kappa inh-2=17*
COc1ccc(OC)c(CN2CCCC(CCC(=O)N(C)CCc3ccccn3)C2)c1 (centres undefined),-2%,18%,0%,0%,24%,0%,
O=C(CCS(=O)(=O)c1ccc(Br)cc1)Nc1cc(F)ccc1F,18µM*,-2%,?,?,-6%,-21%[57.1 µM],Pol kappa inh-2=42*
CCCCCCCCC[n+]1cccc2c3ccccc3ccc21,3%,6%,-9%,-9%,-6%,2%,
O=C1/C(=C\c2ccccc2)SC(=S)N1CCC(=O)N1CCCCC1CCO (centres undefined),32%,-13%,5%,6%,21%,-2%,
CCn1nc([N+](=O)[O-])c(C(C#N)c2nc3cc(C(F)(F)F)ccc3s2)c(Cl)c1=O (centres undefined),56µM*,?,89µM*,-10%,?,?,Pol kappa inh-2=60*
CC(C)Cn1c(N)c(C(=O)COC(=O)C2Cc3ccccc3CN2S(C)(=O)=O)c(=O)n(C)c1=O (centres undefined),.,-13%,22µM*,?,45µM*,?,Pol kappa inh-2=?;Pol eta inh-2=?
Cc1ccc(-c2ccc(/C=N/N=C3/NC(=O)C(CC(=O)O)S3)o2)c([N+](=O)[O-])c1 (centres undefined),5%,-15%,?,-9%,6%,-9%,
COc1cc(/C=N/NC(=O)c2cc(-c3c(C)nn(-c4ccccc4)c3C)n[nH]2)ccc1O,?,-10%,20µM*,?,3.2µM*,?,Pol eta inh-2=54*
O=C(COC(=O)CNC(=O)c1ccc([N+](=O)[O-])o1)Nc1ncc(Cl)cc1Cl,.,-3%,?,-21%,?,-7%[11.6 µM],Pol eta inh-2=?
CCn1c2ccccc2c2cc(/C=N/n3cn[nH]c3=S)ccc21,19%,?,-1%,-13%,-3%,-5%,
Cc1cc(C)cc(C(=O)NCC(=O)OCc2nc(N)nc(Nc3ccccc3C)n2)c1,.,-7%,-22%,1%,-3%,0%,
Nc1nc(COC(=O)C2CC(=O)N(Cc3ccccc3)C2)nc(Nc2ccccc2)n1 (centres undefined),.,8%,-5%,4%,-25%,0%,
Cc1c(CCOC(=O)c2ccc(N3CCOCC3)c([N+](=O)[O-])c2)sc[n+]1CC#N,?,-19%,50µM*,-17%,?,-9%,Pol kappa inh-2=75*;Pol eta inh-2=?
O=C(c1cccc(S(=O)(=O)N2CCN(c3ccccc3)CC2)c1)N1CCCCCCC1,.,-1%,-19%,-5%,20%,-4%,
CC1=NN(c2nc(-c3ccc(C)cc3)cs2)C(=O)C1N=Nc1ccc(C(N)=O)cc1 (centres undefined),-6%,-14%,?,-1%,-9%,1%,
O=C(O)c1ccc(CSCc2ccccc2)o1,.,.,-1%,.,.,2%,
CCNC(=O)/C=C/c1cccc(Br)c1,.,.,.,11%[19.4 µM],.,.,
O=C(c1cc2ccccc2oc1=O)N(Cc1cccs1)Cc1ccccc1Cl,33%,-22%,-6%,-7%,2%,-10%,
